{"source": "PubChem BioAssay AID504929", "about": "(The Scripps Research Institute Molecular Screening Center, 2011)", "assay": "AlphaScreen signal with amyloid beta 1-40, late-stage follow-up, counter-screen for Wee1 degradation inhibitor project, biochemical, amplified proximity luminescence (AID 504929)", "conditions": "Abeta1-40 counterscreen, concentration not given here", "note": "The source made the active and inactive calls. The rule behind the calls is not given here."}
{"smiles": "O=[N+]([O-])c1cccc2[nH]c(CNc3nc(N4CCOCC4)nc4c3ncn4-c3ccsc3)nc12", "values": [{"measurement": "signal", "value": "60% (active)"}]}
{"smiles": "c1ccc2[nH]c(CNc3nc(N4CCOCC4)nc4c3ncn4-c3ccsc3)nc2c1", "values": [{"measurement": "signal", "value": "75% (active)"}]}
